Reference: PubChem BioAssay (NCATS)
Where “and” joins values, the source holds several entries; their conditions need not be identical. Equal values may be shown once. Records with an inconclusive call do not appear. Calls of active or inactive are those of the source. Unless noted, calls follow the shape of the dose curve; as a rule, active = well fitted curve in the direction sought with a large enough effect; inconclusive = small, poorly fitted or top-dose-only effect, or another doubt; inactive = no such curve, though single readings can be large; an effect the other way counts as inactive or inconclusive.

What was measured:
[1] = biological target: Cytochrome P450 2C19 (Homo sapiens) (UniProt P33261); test: qHTS Assay for Inhibitors and Substrates of Cytochrome P450 2C19 (AID 899); also: nearly all actives have a fitted effect of over 60% in size; also: potency is read from the fitted curve at half-maximal effect
Sequence of Cytochrome P450 2C19 (Homo sapiens) (P33261 whole entry, looked up): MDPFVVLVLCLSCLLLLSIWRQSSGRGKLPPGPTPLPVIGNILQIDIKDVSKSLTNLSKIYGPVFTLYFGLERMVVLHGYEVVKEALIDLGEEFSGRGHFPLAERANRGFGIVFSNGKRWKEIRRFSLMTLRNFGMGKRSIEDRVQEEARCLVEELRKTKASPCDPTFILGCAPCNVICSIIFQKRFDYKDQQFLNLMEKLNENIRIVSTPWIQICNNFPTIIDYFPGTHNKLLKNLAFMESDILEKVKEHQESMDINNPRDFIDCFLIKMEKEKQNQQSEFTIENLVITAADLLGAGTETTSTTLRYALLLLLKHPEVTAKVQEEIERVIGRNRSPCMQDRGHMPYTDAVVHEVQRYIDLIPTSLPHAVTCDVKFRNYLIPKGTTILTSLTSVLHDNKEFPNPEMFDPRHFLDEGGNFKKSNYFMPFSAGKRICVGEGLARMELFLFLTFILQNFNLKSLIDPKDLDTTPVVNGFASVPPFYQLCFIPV
How it was run: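 Reactions contain 5nM enzyme, 10uM Luciferin-H EGE (KM) and 50mM KPO4; compound preincubates 10 min at 37C, NADPH regeneration starts turnover for 60 min. Luminescence after detection reagent gives activity.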

[2] = Cell Viability - LYMP2-001 (AID 921);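 also: series mostly up to about 92 µM; 0% = DMSO only and full inhibition = tetraoctylammonium bromide control wells; nearly all actives have a fitted effect of over 70% in size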
How it was run: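 Steps: seed 2500 lymphoblastoid cells/well; 5 hr, 37 C; add compound; 24 hr, 37 C; CellTiter-Glo reagent, 30 min room temperature; read luminescence. Concentration-response modeled by Hill equation for AC50.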

[3] = MultiTox-Fluor Cytotoxicity Assay - LYMP1-002 - Dead Cells (AID 960); also: nearly all actives have a fitted effect of over 60% in size
How it was run: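 LYMP1-002 cells 2500/well; 5 hr 37 C pre-incubation; compound 16 hr 37 C; MultiTox-Fluor reagent 60 min RT; dead-cell fluor Ex/Em 485/520. Norm. to DMSO (0%) vs 15 uM tetraoctylammonium bromide (100%); Hill AC50.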

[4] = Cell Viability - LYMP2-005 (AID 967);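 also: series mostly up to about 92 µM; plate controls were DMSO only for no effect and 92 µM tetraoctylammonium bromide control for full effect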
How it was run: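 Acute cytotoxicity is scored as a concentration-dependent drop in intracellular ATP in human lymphoblastoid LYMP2-005 cells after 24 h compound treatment. ATP is quantified by luciferase luminescence, and AC50 is derived by Hill-equation modelling.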

[5] = Cell Viability - LYMP2-008 (AID 980); also: % is scaled to controls: 0 for no effect and ±100 for the full control effect; nearly all actives have a fitted effect of over 60% in size
How it was run: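 qHTS, human lymphoblastoid line, 2500 cells/well; 5 hr preincubation, 24 hr compound, 37 C. CellTiter-Glo ATP luminescence. AC50 via Hill equation. Tetraoctylammonium bromide positive control.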

[6] = Cell Viability - LYMP2-012 (AID 982);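 also: cellular ATP by luciferase luminescence where a drop means cytotoxicity; cells exposed to compound for one day before reading; 0% = DMSO only and full loss = 92 µM tetraoctylammonium bromide; nearly all actives have a fitted effect of over 55% in size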
[7] = Cell Viability - LYMP2-016 (AID 984);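 also: cells exposed to compound for 24 hours at 37 °C; % is scaled to controls: 0 for no effect and ±100 for the full control effect; nearly all actives have a fitted effect of over 55% in size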
How it was run: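 Cells were seeded at 2500 per well and rested 5 hr before a 24 hr compound exposure at 37 C. Viability was then gauged as cellular ATP by luciferase luminescence, with AC50 values fitted to the Hill equation.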

[8] = Cell Viability - LYMP2-018 (AID 985);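 also: plate controls were DMSO only for no effect and tetraoctylammonium bromide at 92 µM for full effect; nearly all actives have a fitted effect of over 50% in size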
How it was run: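 Luminescent ATP signal (CellTiter-Glo, read after 30 min at room temperature) reports viable cells after 24 hr compound treatment at 37 C. Concentration-response data were fitted to the standard Hill equation for AC50.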

[9] = Cell Viability - LYMP2-020 (AID 986);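 also: series mostly up to about 92 µM; plate controls were DMSO only for no effect and tetraoctylammonium bromide at 92 µM for full effect; nearly all actives have a fitted effect of over 55% in size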
How it was run: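 Luminescent ATP signal (CellTiter-Glo, 30 min at room temperature) is the read-out after 24 h compound treatment of lymphoblastoid cells at 37 C. AC50 values come from Hill-equation fits across concentrations.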

[10] = Cell Viability - LYMP2-022 (AID 987);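 also: 0% = DMSO alone and full effect = tetraoctylammonium bromide at 92 µM; nearly all actives have a fitted effect of over 55% in size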
How it was run: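 qHTS: human lymphoblastoid cells 2500/well; 5 hr 37 C; cpd added; 24 hr 37 C; CellTiter-Glo, 30 min RT; luminescence. AC50 via Hill fit; tetraoctylammonium bromide positive ctrl.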

[11] = Cell Viability - LYMP2-024 (AID 988);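 also: plate controls were DMSO only for no effect and 92 µM tetraoctylammonium bromide for full effect; nearly all actives have a fitted effect of over 60% in size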
How it was run: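 Steps: seed 2500 cells/well, 5 hr 37 C; add compound, 24 hr 37 C; add CellTiter-Glo, 30 min room temperature; read luminescence. AC50 derived by Hill modelling of concentration-dependent ATP loss.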

[12] = biological target: Vitamin D3 receptor (Homo sapiens) (UniProt P11473); test: qHTS assay for small molecule antagonists of vitamin D receptor signaling (AID 588541; calls by dose curve;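 also: receptor activated by calcitriol during compound treatment; series mostly up to about 77 µM; % is scaled to controls: 0 for no effect and ±100 for the full control effect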)
Sequence of Vitamin D3 receptor (Homo sapiens) (P11473 whole entry, looked up): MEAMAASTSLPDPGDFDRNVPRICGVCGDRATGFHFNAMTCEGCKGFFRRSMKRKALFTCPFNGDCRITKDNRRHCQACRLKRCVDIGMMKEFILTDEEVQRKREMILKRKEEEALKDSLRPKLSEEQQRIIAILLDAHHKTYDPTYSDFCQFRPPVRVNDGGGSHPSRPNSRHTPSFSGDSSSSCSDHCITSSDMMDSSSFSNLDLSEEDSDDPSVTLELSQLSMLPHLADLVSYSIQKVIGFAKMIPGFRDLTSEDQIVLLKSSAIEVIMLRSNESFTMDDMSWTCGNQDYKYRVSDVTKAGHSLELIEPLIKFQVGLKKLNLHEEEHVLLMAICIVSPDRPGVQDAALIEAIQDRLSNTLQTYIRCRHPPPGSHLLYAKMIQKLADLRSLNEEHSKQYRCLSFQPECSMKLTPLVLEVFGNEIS
How it was run: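 Antagonist-mode beta-lactamase reporter assay: HEK293T VDR-UAS-bla cells were exposed to titrated compound alongside 1-alpha,25-dihydroxyvitamin D3 at 3 nM final for 16 h. Values were normalized to the 50 nM agonist control and DMSO basal, with IC50 and efficacy from Hill equation fits.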

[13] = biological target: Vitamin D3 receptor (Homo sapiens) (UniProt P11473); test: qHTS assay for small molecule agonists of vitamin D receptor signaling (AID 588543; calls by dose curve;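 also: 0% = DMSO basal and 100% = reference agonist control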)
How it was run: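 Reporter cells (HEK293T, VDR-UAS-bla) were seeded in medium with 2% charcoal-stripped serum and incubated 5 h, then compounds in concentration series were added for 16 h at 37 °C. Stimulation was scaled between DMSO basal and 50 nM 1α,25-dihydroxyvitamin D3.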

[14] = biological target: Thyroid hormone receptor beta (Homo sapiens) (UniProt P10828); test: qHTS assay for small molecule agonists of thyroid hormone receptor beta signaling (AID 588545; calls by dose curve;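 also: 0% = DMSO only and 100% = 10 nM T3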)
Sequence of Thyroid hormone receptor beta (Homo sapiens) (P10828 whole entry, looked up): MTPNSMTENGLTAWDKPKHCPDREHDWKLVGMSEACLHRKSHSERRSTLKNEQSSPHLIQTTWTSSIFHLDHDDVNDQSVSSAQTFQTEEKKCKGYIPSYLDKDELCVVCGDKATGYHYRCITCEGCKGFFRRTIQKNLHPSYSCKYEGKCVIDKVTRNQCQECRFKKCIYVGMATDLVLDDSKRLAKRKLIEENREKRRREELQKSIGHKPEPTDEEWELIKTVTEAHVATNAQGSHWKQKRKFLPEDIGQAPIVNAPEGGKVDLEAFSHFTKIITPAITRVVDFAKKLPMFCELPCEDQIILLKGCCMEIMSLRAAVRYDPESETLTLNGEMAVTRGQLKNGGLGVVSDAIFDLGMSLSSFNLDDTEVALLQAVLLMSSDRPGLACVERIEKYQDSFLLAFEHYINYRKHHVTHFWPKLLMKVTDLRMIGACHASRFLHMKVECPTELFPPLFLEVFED
How it was run: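 Efficacy and EC50 values derive from Hill fits of qHTS titration data, normalized to 10 nM T3 and DMSO-only wells. HEK 293 reporter cells were stimulated for 18 hrs at 37 C, with beta-lactamase activity measured by CCF4 fluorescence.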

[15] = qHTS assay for small molecule disruptors of the mitochondrial membrane potential - 1 hr assay (AID 651754; calls by dose curve; also: % is scaled to controls: 0 for no effect and ±100 for the full control effect; nearly all actives have a fitted effect of over 35% in size)
How it was run: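 HepG2, 2,000 cells/well, overnight attachment; cpd or DMSO 1 hr, 37C/5% CO2; Mito-MPS dye 30 min, 37C; fluorescence monomer (490/535) and aggregate (540/590).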

[16] = qHTS assay for environmental chemicals that activate the Aryl hydrocarbon Receptor (AhR) signaling pathway (AID 651777); conditions: 1A2-DRE human hepatoma cells, luciferase, 24 h; activation: stronger effect = higher value; also: % of control where 0% means no effect; nearly all actives have a fitted effect of over 15% in size
How it was run: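 1A2-DRE human hepatoma reporter line; 1,200 cells/well; cmpd or DMSO 24 h, 37 C/5% CO2; One-Glo 30 min RT; luciferase lum.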

[17] = biological target: Nuclear receptor ROR-gamma (Homo sapiens) (UniProt P51449); test: qHTS assay for small molecule antagonists of the retinoid-related orphan receptor gamma (ROR-gamma) signaling pathway (AID 651802)
Sequence of Nuclear receptor ROR-gamma (Homo sapiens) (P51449 whole entry, looked up): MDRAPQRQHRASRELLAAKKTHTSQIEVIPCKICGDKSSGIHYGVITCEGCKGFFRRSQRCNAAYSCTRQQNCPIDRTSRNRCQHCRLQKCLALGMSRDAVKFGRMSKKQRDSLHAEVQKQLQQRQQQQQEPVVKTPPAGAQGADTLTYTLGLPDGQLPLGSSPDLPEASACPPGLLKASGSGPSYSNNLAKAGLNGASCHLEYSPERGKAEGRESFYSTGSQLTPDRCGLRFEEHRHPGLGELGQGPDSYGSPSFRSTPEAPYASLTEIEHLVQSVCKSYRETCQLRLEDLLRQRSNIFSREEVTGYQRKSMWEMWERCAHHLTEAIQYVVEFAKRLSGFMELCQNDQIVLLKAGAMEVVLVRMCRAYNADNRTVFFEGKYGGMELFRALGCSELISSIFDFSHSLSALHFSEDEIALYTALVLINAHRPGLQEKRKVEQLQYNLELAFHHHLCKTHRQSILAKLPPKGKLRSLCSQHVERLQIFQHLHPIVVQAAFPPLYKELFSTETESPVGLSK
How it was run: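 CHO, TET-inducible ROR + RORE-LUC reporter, 1536-well qHTS. Compound pinned, doxycycline added, 16hr 37C/5% CO2. ONE-Glo, 30 min RT, luminescence; signal drop scored as antagonism.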

[18] = qHTS assay for small molecule antagonists of the retinoid-related orphan receptor gamma (ROR-gamma) signaling pathway - cell viability counter screen (AID 720652; active = well fitted curve in the direction sought with a large enough effect in the repeat runs; an effect the other way counts as inactive or inconclusive;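 also: series mostly up to about 92 µM; compound exposure lasted 16 hr before ATP read; % is scaled to controls: 0 for no effect and ±100 for the full control effect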)
How it was run: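 Luminescence from CellTiter-Glo after 30 min at room temperature reported cellular ATP as the cytotoxicity measure. Cells were the CHO reporter line with doxycycline-induced ROR-gamma expression, exposed to compound for 16 hr at 37 C.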

[19] = biological target: Nuclear receptor subfamily 1 group I member 2 (Rattus norvegicus) (UniProt Q9R1A7); test: qHTS assay for small molecule activators of the rat pregnane X receptor (rPXR) signaling pathway (AID 651751; call rule not given here; also: 0% is about no effect); conditions: rPXR reporter cells, luciferase (One-Glo), 24 h
Sequence of Nuclear receptor subfamily 1 group I member 2 (Rattus norvegicus) (Q9R1A7 whole entry, looked up): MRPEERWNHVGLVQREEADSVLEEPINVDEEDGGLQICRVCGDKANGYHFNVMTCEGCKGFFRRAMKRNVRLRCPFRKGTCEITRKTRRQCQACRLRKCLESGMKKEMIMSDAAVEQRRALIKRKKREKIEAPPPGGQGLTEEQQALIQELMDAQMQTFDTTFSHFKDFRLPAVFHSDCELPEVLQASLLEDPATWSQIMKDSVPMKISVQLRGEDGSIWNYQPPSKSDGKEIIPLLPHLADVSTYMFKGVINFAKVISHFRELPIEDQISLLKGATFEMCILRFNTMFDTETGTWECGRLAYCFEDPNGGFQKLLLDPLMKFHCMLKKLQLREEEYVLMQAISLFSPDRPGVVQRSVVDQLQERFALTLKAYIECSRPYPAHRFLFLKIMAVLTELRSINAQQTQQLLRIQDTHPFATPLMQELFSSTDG

[20] = qHTS assay for small molecule activators of the human pregnane X receptor (PXR) signaling pathway (AID 720659; call rule not given here; also: 0% is about no effect)

CCC/C=C(\CCC)C(NS(=O)(=O)c1ccc(C(F)(F)F)cc1)c1ccc(-c2ccccc2)cc1 (configuration not stated)
active: Potency [1] 7940 nM

C[C@@H](C(=O)NCc1ccc(S(C)(=O)=O)cc1)[C@@H]1C[C@@]1(C)[C@@H](NC(=O)OCc1ccccc1)c1ccccc1
active: Potency [1] 1260 nM

CC[C@@H]1OC(=O)[C@@H](C)[C@H](O[C@@H]2C[C@@](C)(OC)[C@@H](O)[C@H](C)O2)[C@H](C)[C@H](O[C@@H]2O[C@@H](C)C[C@@H](N(C)C)[C@H]2O)[C@@](C)(O)C[C@H](C)C(=O)[C@@H](C)[C@H](O)[C@@]1(C)O
inactive: Potency [1]

CC[C@H]1C2=C3C(CC[C@H]4C(OC)OC[C@](C)([C@@H]34)N(C(=O)OC(C)(C)C)C2)C(CO)C1CO (some centres not stated)
inactive: Potency [1]

C[C@@H](C(=O)O)[C@H]1C[C@]1(C)[C@H](NC(=O)OCc1ccccc1)c1ccccc1
active: Potency [1] 7940 nM

Cc1cccc(O)c1C
inactive: Potency [2] | Potency [3] | Potency [4] | Potency [5] | Potency [6] | Potency [7] | Potency [8] | Potency [9] | Potency [10] | Potency [11] | Potency [12] | outcome [13] | outcome [14] | Potency [15] | activation [16] -0.837% | Potency [17] | Potency [18] | max response [19] -0.434% | outcome [20]

ClC1=C(Cl)C(Cl)(Cl)C(Cl)=C1Cl
inactive: Potency [3] | Potency [4] | Potency [12] | outcome [13] | outcome [14] | Potency [15] | activation [16] 0.158% and 0.426% | max response [19] 3.04% and -2.94% | outcome [20]

CCC/C=C(\CCC)C(NS(=O)(=O)c1ccccc1)c1ccc(C(F)(F)F)cc1 (configuration not stated)
active: Potency [1] 7940 nM

CCC/C=C(\CCC)C(NS(=O)(=O)c1ccc(Cl)cc1)c1ccccc1 (configuration not stated)
active: Potency [1] 398 nM

CCC/C=C(\CCC)C(NC(=O)Cc1ccccc1)c1ccc(C(=O)OC)cc1 (configuration not stated)
active: Potency [1] 2510 nM

CCCC[C@@H]1C[C@H]1C(NC(=O)c1cccs1)c1ccc(Cl)cc1 (some centres not stated)
active: Potency [1] 79.4 nM

CCC/C=C(\CCC)C(NS(=O)(=O)c1cccs1)c1ccc(C(=O)OC)cc1 (configuration not stated)
active: Potency [1] 794 nM

COC(=O)[C@H](C)[C@H]1C[C@]1(C)[C@H](NC(=O)OCc1ccccc1)c1ccccc1
active: Potency [1] 251 nM

CCCCCC/C(C=O)=C\c1ccccc1
inactive: Potency [2] | Potency [3] | Potency [4] | Potency [5] | Potency [6] | Potency [7] | Potency [8] | Potency [9] | Potency [10] | Potency [11] | Potency [12] | outcome [13] | outcome [14] | Potency [15] | activation [16] -0.354% | Potency [17] | Potency [18] | max response [19] -2.08% | outcome [20]

CCCC[C@@H]1C[C@H]1C(NC(=O)c1ccco1)c1ccccc1 (some centres not stated)
active: Potency [1] 1260 nM

CCCC/C=C/C(NC(=O)Oc1cccc(C(F)(F)F)c1)c1ccccc1 (configuration not stated)
active: Potency [1] 3160 nM

CCC/C=C(\CCC)C(NS(=O)(=O)c1ccc(Cl)cc1)c1ccc(C(=O)OC)cc1 (configuration not stated)
active: Potency [1] 1580 nM

COC(=O)[C@@]1(Cc2ccccc2)[C@H]2c3cc(C(=O)N4CCCC4)n(CC4CC4)c3C[C@H]2CN1C(=O)c1ccccc1
active: Potency [1] 3160 nM

CCc1cccc2c(-c3ccccc3)c3c(nc12)OCC3
active: Potency [1] 7940 nM

CN1[C@H]2CC(OC(=O)[C@H](CO)c3ccccc3)C[C@H]1[C@H]1O[C@H]12 (some centres not stated)
inactive: Potency [2] | Potency [3] | Potency [5] | Potency [6] | Potency [7] | Potency [8] | Potency [9] | Potency [10] | Potency [11] | Potency [12] | outcome [13] | outcome [14] | Potency [15] | activation [16] -0.0972% and -0.778% | Potency [17] | Potency [18] | max response [19] -5.42% and 5.83% | outcome [20]

O=C(/C=C/c1ccc(O)c(O)c1)OC1C[C@](O)(C(=O)O)C[C@@H](O)[C@H]1O (some centres not stated)
inactive: Potency [2] | Potency [3] | Potency [4] | Potency [5] | Potency [6] | Potency [7] | Potency [8] | Potency [9] | Potency [10] | Potency [11] | outcome [14] | Potency [15] | Potency [17] | Potency [18] | max response [19] -2.65% and 8.84% | outcome [20]
